Compounds without any hit were thinned out: in the full panel of roughly 83,000, 20% have a hit.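 Negative percent growth values reflect cell death: -40 means 40% of the cells present at the start died, and -100 means all died.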 Values without a mark were called inactive. Activity calls are given as the source filed them. The calls were made as follows: active = growth percent below 10; inactive = the rest.
tested on: HL-60(TB) leukemia; assay: NCI-60 one-dose screen, 48 h (100 = growth as untreated, 0 = no growth, -100 = all killed); conditions: 10 µM unless noted

Compound | growth
CC(=O)Nc1ccc(C=Nc2ccc3ccccc3c2)cc1 | 107%
CS(=O)(=O)c1cccc(Nc2ncc3cc(-c4ccccc4Cl)ccc3n2)c1 | -8.46% (active)
CCOc1ccc(C(CN2CCOCC2)C(C)=O)cc1OC (stereo not given) | 84.7%
O=S(=O)(NCCNc1nccc(-c2c(-c3ccc(F)c(O)c3)nc3sccn23)n1)c1ccc(F)cc1 | 12.7%
Clc1ccc(/C=N/Nc2nc3ccccc3s2)c(Cl)c1 | 98.5%
COc1cc(-c2csc(NC(=O)Nc3ccc(C(F)(F)F)cc3)n2)cc(OC)c1OC | -13.8% (active)
O=C(Nc1ccccc1C(F)(F)F)C1=NCCCCN1 | 99.8%
CCC1NC(=O)C(NC(=O)c2ncccc2O)C(C)OC(=O)C(c2ccccc2)NC(=O)C2CC(=O)CCN2C(=O)C(Cc2ccc(N(C)C)cc2)N(C)C(=O)C2CCCN2C1=O (stereo not given) (tested in a mixture with another compound) | 42.5%
CNC(=O)c1cc(Oc2ccc(NC(=O)c3[nH]c(SC)nc3-c3ccc(F)cc3)cc2)ccn1 | 78.6%
Cc1nn2c(-c3nc4ccc(Cl)cc4[nH]3)c(-c3ccc(F)cc3)nc2s1 | 117%
COc1ccc(/C=C/c2nc(Nc3ccc(S(=O)(=O)NC(C)=O)cc3)c3ccccc3n2)cc1 | 85.7%
CCCc1cc(=O)n2c(C(=O)Nc3ccc(F)cc3)c(C(=O)Nc3ccc(F)cc3)sc2n1 | 106% [30 µM]
O=C1NCC2CCCC1C2 (stereo not given) | 98.6%
O=[N+]([O-])c1cccc(-c2nc3sccn3c2-c2ccnc(NCCCNS(=O)(=O)c3cccc(F)c3)n2)c1 | -21.5% (active)
CC1CC(C)(C)OB(OC(C)CC(C)(C)OB2OC(C)CC(C)(C)O2)O1 (stereo not given) | 103%
OCC1OC(OC2C(O)C(CO)OC2(CO)OC2OC(CO)C(O)C(O)C2O)C(O)C(O)C1O (stereo not given) | 129%
COC(=O)CCCCCCCCC1(C)C=CC(C(C)O)=CC1 (stereo not given) | 99.4%
S=c1[nH]ccn1-c1ccccc1Cl | 90%
Cn1cc(C(=O)c2nc(-c3cn(C)c4ccc(F)cc34)no2)c2cc(F)ccc21 | 93.3%
COc1nc2c(c(=O)n1C)CN(Cc1ccccc1)C=N2 | 92.9%

Compound | growth
CCC1=C(c2ccc(OC)cc2)C(C)(C)Oc2cc(O)c(CN3CCCC3)cc21 | 85%
O=C(O)c1cccc(-n2ncc(Cl)c(Cl)c2=O)c1 | 107%
COc1ccc2c(c1)N(CCO)C1=C(C(=O)OC1)C2c1cccc(Br)c1 (stereo not given) | -26.3% (active)
CC[C@H](C)[C@H](N)C(=O)O | 115%
Cn1cnc2c(F)c(Nc3ccc(Br)cc3Cl)c(C(=O)NOCCO)cc21 | 24.5%
COc1ccc(C[C@H](N)C(=O)N[C@@H]2[C@@H](CO)OC(n3cnc4c(N(C)C)ncnc43)[C@@H]2O)cc1 (stereo not given in full) | -29.9% (active)
OC(COc1cccc2ccccc12)CN1CCN(c2ccccc2Cl)CC1 (stereo not given) | 103%
CN(C)c1ccc(C2Nc3ccccc3-n3cccc32)cc1 (stereo not given) | 123%
O=C1Nc2ccc(Br)cc2/C1=N\N=C/c1cn(Cc2ccccc2)c2ccccc12 | 84.4%
O=Cc1ccc2nc(C(Cl)(Cl)Cl)ccc2c1 | 104%
S=C1SCN(Cc2ccccc2)CN1Cc1ccccc1 | 16.5%
C#Cc1cccc(Nc2nc(C)nc3cc(NC(=O)CCl)ccc23)c1 | -58% (active)
C=C1C(=O)O[C@H]2[C@H]1CC/C(COC(=O)/C=C\C(=O)O)=C\CC[C@@]1(C)O[C@@H]21 | 105%
COc1ccc(-c2nc(SCCC(C)C)nc(N/N=C\c3cccc([N+](=O)[O-])c3)c2C#N)cc1 | 97%
Cc1ccccc1C[P+](c1ccccc1)(c1ccccc1)c1ccccc1 | 1.16% (active)
COc1ccc(C(=O)N2NC(=O)/C(=C/c3cn(-c4ccccc4)nc3-c3ccccc3)N=C2c2ccccc2)cc1 | 103%
C=C1C(=O)O[C@H]2[C@H]1CC/C(COC(=O)NCc1[nH]nc3ccccc13)=C\CC[C@@]1(C)O[C@@H]21 | -51% (active)
Cc1ccc(-c2nc(/C=N/Nc3cc(C)nc4ccc(Br)cc34)c(C)o2)cc1 | -37.4% (active)
O=C1/C=C/[C@@H](O)[C@@H]2C[C@@H](O)C[C@H]2/C=C/CCC[C@H](C(F)(F)F)O1 | -32.7% (active)
N#Cc1c(N)nc2c(c(-c3ccc(Cl)cc3)nn2-c2ccccc2)c1C#N | 98.9% [100 µM]
